Screens: PubChem BioAssay, several laboratories
Jurkat NFkB inh: inhibitors of the PMA/ionomycin-induced NF-kB reporter in Jurkat cells. 0.53% of 330,000 active. AID 435003. PMA/ionomycin-induced NF-kB luciferase reporter, luminescence. inhibition, % at 4 µM; in the data active means inhibition above about 50%
Bfl-1 A1 inh: inhibitors of the anti-apoptotic protein A1, read as caspase activation; MEF A1-2A-BIM cells, Caspase-Glo 3/7 luminescence, 3 h; percent of clofoctol response, vehicle zero; caspase activation, % (test concentration not listed); 0.066% of 330,000 active; AID 2462;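 active means over half of replicate activation scores above 10%, or exactly half above 10 with the replicate mean above 10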
Beta cell apopt: beta cell apoptosis inhibition. INS-1E cytokine-induced death, ATP luminescence, 48 h; percent of positive-control rescue, neutral wells zero. protection from apoptosis, % (concentration not given with the values). 0.8% of 300,000 active;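 active means Every replicate reaches about 75%, or at least half do and their mean reaches it too, limit read from the data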;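 further: higher means more ATP so stronger rescue from cytokine killing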
697 NFkB inh: inhibitors of the PMA/ionomycin-induced NF-kB reporter in 697 B cells. 697 B-cell NF-kB luciferase reporter, 16 h. inhibition, % at 4 µM. 0.33% of 330,000 active; in the data active means inhibition above about 35%
NTR1 agonist: activates human neurotensin receptor 1; P30989; NTR1-U2OS beta-arrestin-GFP spot imaging, agonist mode; activation, % at 20 µM; 0.17% of 330,000 active;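 active means activation at or above 40% of the spot to cytoplasm intensity ratio, with at least 20 cells analyzed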
Target sequence (P30989 whole entry, looked up): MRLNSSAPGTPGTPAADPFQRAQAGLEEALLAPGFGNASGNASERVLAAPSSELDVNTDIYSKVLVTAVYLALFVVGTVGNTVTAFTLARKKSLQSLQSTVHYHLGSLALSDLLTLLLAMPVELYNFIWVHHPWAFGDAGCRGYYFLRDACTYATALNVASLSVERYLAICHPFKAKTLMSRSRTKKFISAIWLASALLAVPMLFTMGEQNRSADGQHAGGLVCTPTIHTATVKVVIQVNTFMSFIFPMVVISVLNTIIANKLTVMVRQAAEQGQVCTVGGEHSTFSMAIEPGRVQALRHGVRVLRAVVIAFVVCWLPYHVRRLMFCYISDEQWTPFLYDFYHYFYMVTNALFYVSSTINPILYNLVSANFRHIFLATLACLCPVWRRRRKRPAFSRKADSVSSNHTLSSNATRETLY
Mdm2 MdmX PPI: disrupts the human Mdm2-MdmX interaction; 3% of 330,000 active; inhibition, % at 8 µM; SaOS-2 split-luciferase Mdm2/MdmX complementation, luminescence; O15151+Q00987;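 active means inhibition of at least 50% at 8 µM in the primary screen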
Mdm2-MdmX conf: confirmation of human Mdm2/MdmX interaction inhibitors. shares compounds with Mdm2 MdmX PPI. Mdm2-MdmX binding, luminescent assay. inhibition, % at 8 µM. 55% of 10,000 active. AID 489028; in the data active means inhibition above about 40%
Full FLuc ctr: inhibits full-length luciferase, flagging false Mdm2/MdmX hits; shares compounds with Mdm2 MdmX PPI; SaOS-2 full-length luciferase counterscreen, luminescence; inhibition, % at 8 µM; 77% of 6,200 active; AID 504607;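 active means mean inhibition at 8 µM reaching about 37%, which flags the compound as non-specific, limit read from the data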;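 further: p53-null SaOS-2 cells with luciferase driven by a doxycycline-inducible promoter; compound on cells about two nights before reading with doxycycline added after day one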
A number is an active result; . = inactive; / = no result shown. Rows were chosen to be rich in hits. Some 3.8% of all compounds tested hit in one or more screens of this group.

SMILES | Jurkat NFkB inh | Bfl-1 A1 inh | Beta cell apopt | 697 NFkB inh | NTR1 agonist | Mdm2 MdmX PPI | Mdm2-MdmX conf | Full FLuc ctr
COc1ccc([C@@]2(C(C)C)ON(c3ccccc3C(F)(F)F)C2=O)cc1 | . | . | . | . | . | 79.8 | 56.2 | 44.8
O=C(NNC(=O)c1ccccc1OCc1ccc(F)cc1)c1ccccc1O | . | . | 87 | . | . | 69 | 73 | .
Cc1ccc(COC(=O)c2cc(S(=O)(=O)N3CCOCC3)ccc2C)cc1 | . | . | . | . | . | . | / | /
O=C(CCl)N1CCN(C(=O)C2COc3ccccc3O2)CC1 (centres undefined) | . | . | . | . | . | 67 | . | /
Nc1c(C(=O)c2ccccc2O)cnn1-c1ccc(S(=O)(=O)N2CCOCC2)cc1[N+](=O)[O-] | . | . | . | . | . | 70.2 | . | /
CC(C)=CCC/C(C)=C/CNC(=O)CC1C[C@H](C(=O)N(C(C)C)C(C)C)[C@@]2(C)c3[nH]c4ccccc4c3CCN2C1=O (some centres undefined) | . | . | . | . | . | 52.6 | . | /
Cc1cc2oc(C(=O)N3CCN(Cc4ccccc4)CC3)c(C)c2cc1C | . | . | . | . | . | . | / | /
CSc1nc(-c2ccc(C)cc2)nc(C(Cl)Cl)n1 | . | . | . | . | . | 97 | 95 | 40
NC1=NC(=O)/C(=C/c2cc(Br)c(O)c(Br)c2)S1 | . | . | . | . | . | . | / | /
N#CC(C#N)=C1NC(N)=C(C#N)C(c2ccccc2)=C1C#N | . | . | / | . | . | . | / | /
C=CCOc1ccc(CN(C)C(=O)CNC(=O)c2ccc(-c3ccccc3)cc2)cc1 | . | . | / | . | . | . | / | /
O=C1CC(=O)Nc2cc(S(=O)(=O)N3CCOc4ccc(Cl)cc43)ccc2N1 | . | . | . | . | . | . | / | /
COc1c(Br)cc(Br)cc1/C=N/NC(=O)c1ccncc1 | . | . | . | . | . | . | / | /
CCOc1ccc(C(=O)/C=C/c2ccc(OC)c(OC)c2)cc1 | . | . | . | . | . | . | / | /
O=S(=O)(c1ccc(Cl)cc1)c1cnc2ccccc2n1 | . | . | . | . | . | 53 | . | /
Cc1cccc([C@@H]2[C@@H]3C(=O)N(Cc4ccccc4)C(=O)[C@@H]3[C@]3(Cc4ccc(Cl)cc4)C(=O)N(c4ccc(Br)cc4)C(=O)N23)c1 | . | . | . | . | . | 90 | 99 | 49
O=C(CCc1nc2ccccc2c(=O)[nH]1)N1CCN(S(=O)(=O)c2ccc(F)cc2)CC1 | . | . | . | . | . | . | / | /
CCOc1cc(CNCC(C)C)cc(Cl)c1OCc1ccccc1 | . | . | . | . | . | . | / | /
Cc1ccc(C(=O)Nc2ccc(Nc3ccccc3)cc2)c(Cl)c1 | . | . | . | . | . | . | / | /
O=C(COc1ccc(Cl)cc1Cl)NN=C1c2ccccc2-c2ccccc21 | . | . | . | . | . | 81.9 | . | /
N/C(=N\OC(=O)c1ccc2c(c1)OCO2)c1cccc([N+](=O)[O-])c1 | . | . | . | . | . | . | / | /
O=[N+]([O-])c1ccc2c(c1)C(O)n1nc(-c3ccc(Cl)cc3Cl)nc1S2 (centres undefined) | . | . | . | . | . | . | 54 | 102
Cc1ccc(NC(=O)c2cc(S(=O)(=O)N(C)C)ccc2N2CCCC2)cc1F | . | . | . | . | . | 52.1 | . | /
CCCn1cc(S(=O)(=O)c2ccc(Cl)cc2)c(=O)c2cc(OC)ccc21 | . | . | . | . | . | . | / | /
O=C(COC(=O)c1ccccc1C(=O)c1ccc(Cl)c([N+](=O)[O-])c1)NC1CCCCCC1 | . | . | . | . | . | 96 | 100 | 51
SMILES | Jurkat NFkB inh | Bfl-1 A1 inh | Beta cell apopt | 697 NFkB inh | NTR1 agonist | Mdm2 MdmX PPI | Mdm2-MdmX conf | Full FLuc ctr
CN(C)c1ccc(/C=N/NC(=O)c2ccc(NC(=O)c3ccccc3)cc2)cc1 | . | . | . | . | . | 57 | . | /
Cc1cc(C(=O)OCC(=O)N(C)c2ccccc2)c2ccccc2n1 | . | . | . | . | . | . | / | /
CCOC(=O)COc1cccc2c(=O)n(CC(=O)NCc3ccc4c(c3)OCO4)ccc12 | . | . | . | . | . | . | / | /
Cc1cc(C)nc(NC(=O)c2ccc3c(c2)OCO3)c1 | . | . | / | . | . | . | / | /
CC(C)N(Cc1ccccc1)C(=O)CN1c2cccc3cccc(c23)S1(=O)=O | . | . | . | . | . | . | / | /
O=C(Nc1ccc2c(c1)C(=O)N(c1ccccc1)C2=O)c1cccs1 | . | . | . | . | . | 50 | . | /
COc1ccc(NS(=O)(=O)c2cc(NC(=O)c3cncc(Br)c3)ccc2OC)cc1 | . | . | . | . | . | . | / | /
O=C(Nc1nnc2n1CCS2)c1ccco1 | . | . | . | . | . | . | / | /
Cc1c(CN2CCC(CO)(Cc3cccc(C(F)(F)F)c3)CC2)c2ccccc2n1C | . | . | . | . | . | 67.7 | 42.4 | 70.5
O=C(NCc1cccnc1)/C(=C\c1ccc(-c2ccc(Br)cc2)o1)S(=O)(=O)c1ccccc1 | . | . | 107.1 | . | . | 95.7 | 98.9 | 51.4
O=C(CCc1nc2sc3c(c2c(=O)[nH]1)CCCC3)NCCc1ccc(F)cc1 | . | . | . | . | . | . | / | /
Cc1c(Cl)cccc1NC(=O)C1CC2CCC1C2 (centres undefined) | . | . | . | . | . | . | / | /
CC(=O)Oc1c(I)cc(I)cc1C(=O)Nc1ccc(Cl)cc1 | . | . | 106 | . | . | 90 | 53 | .
S=c1[nH]nc(-c2ccco2)n1/N=C/C(Cl)=C/c1ccccc1 | . | . | . | . | . | 62 | . | /
CC(C)N(C(=O)CN1CCN(C(=O)C2COc3ccccc3O2)CC1)C(C)C (centres undefined) | . | . | . | . | . | . | / | /
COc1ccc(N2CCN(C(=O)COC(=O)c3cccc(S(=O)(=O)Nc4cccc(C)c4)c3)CC2)cc1 | . | . | . | . | . | . | / | /
Cc1c(CN(C)C)c2c(n1C)C(=O)c1ccc(Br)cc1-2 | . | . | . | . | . | . | / | /
Cc1cc(Cl)ccc1NC(=O)CCC(=O)N/N=C/c1cc([N+](=O)[O-])ccc1O | . | . | . | . | . | 61.8 | . | /
O=C(C1=C[C@@H](c2ccc(Br)cc2)C[C@@H](OCCCCO)O1)N1CCN(Cc2ccccc2)CC1 | . | . | . | . | . | 55 | 50 | 66
COc1cccc(NC(=O)Nc2nc(SC(C)(C)C)ns2)c1 | . | . | / | . | . | 93.2 | 72.2 | 57.1
CCOc1cc(CNC2CCCC2)cc(Cl)c1OCc1ccccc1 | . | . | . | . | . | 52 | . | /
CC[C@]1(c2ccccc2)C(=O)N(C(=O)OC)N1C(=O)OC | . | . | . | . | . | . | / | /
